# Source: PubChem BioAssay
# Values joined by “and” are separate entries in the source; they are usually repeats but may differ in a detail not shown here. Equal entries are not always repeated. For some assays here: Entries with a potency or affinity are not part of this list. Active and inactive are the calls of the source.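 The calls were made as follows, unless noted: active = compounds whose cell count with miR-34 switched on is under 0.7 times the count with it off; inactive = the rest.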
# Legend:
# [1] = molecular target: 6-phosphogluconate dehydrogenase, decarboxylating (Homo sapiens) (UniProt P52209); assay: inhibition of human phosphogluconate dehydrogenase – biochemical, recombinant enzyme, NADPH absorbance, primary screen (AID 1159550;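 active = at least 20% inhibition of 6-phosphogluconate dehydrogenase activity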); settings: recombinant 6PGD, NADPH absorbance 341 nm; at 10 µM; stronger effect = higher value
# 6-phosphogluconate dehydrogenase, decarboxylating (Homo sapiens), sequence (P52209 whole entry, looked up): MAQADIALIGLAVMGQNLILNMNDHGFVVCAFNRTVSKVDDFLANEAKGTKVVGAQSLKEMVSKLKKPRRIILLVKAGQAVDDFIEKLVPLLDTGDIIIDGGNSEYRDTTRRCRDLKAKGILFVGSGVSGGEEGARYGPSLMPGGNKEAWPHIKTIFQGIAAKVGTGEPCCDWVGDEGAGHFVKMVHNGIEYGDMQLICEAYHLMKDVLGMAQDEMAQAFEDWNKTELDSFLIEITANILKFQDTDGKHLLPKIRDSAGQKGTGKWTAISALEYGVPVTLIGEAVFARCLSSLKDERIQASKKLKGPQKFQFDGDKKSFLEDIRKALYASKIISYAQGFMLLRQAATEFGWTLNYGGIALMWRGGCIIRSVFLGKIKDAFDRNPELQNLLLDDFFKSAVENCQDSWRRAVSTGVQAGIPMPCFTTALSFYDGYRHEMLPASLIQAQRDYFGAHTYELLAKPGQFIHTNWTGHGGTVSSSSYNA
# [2] = EMT-state selective cytotoxicity in co-culture – imaging, PC-3E GFP, TEM4-18 mCherry, primary screen (AID 1345086;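 active = compounds killing one labelled cell type while sparing the other, by normalised counts and ratio limits, not self-fluorescent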;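 as to all read-outs here: cells exposed to compound for 72 h before imaging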;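 as to red/green cell ratio (normalised): normalised mesenchymal count divided by normalised epithelial count so high means epithelial killing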); settings: PC-3E GFP / TEM4-18 mCherry co-culture, imaging cell counts, at 1 µM; for red/green cell ratio (normalised): actives lie on both sides, counts scaled to control wells, 1 = unselective
# [3] = viability loss with induced miR-34 in A549 – imaging, A549 dox-inducible miR-34, nuclei and caspase counts, primary screen (AID 1347080); settings: A549 miR-34 inducible, Hoechst nuclei count, 48 h
# [4] = MELAS cybrid and Rieske KO viability enhancers – cell-based, MELAS cybrids, Rieske KO mouse fibroblasts, CellTiter-Glo, primary screen (AID 1508586;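 active = mean z-score across replicates of 1.96 or higher in either the MELAS or the Rieske mutant cell line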;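 also: z relative to plate mean and SD of compound and empty wells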); settings: low glucose
# [5] = molecular target: Mitogen-activated protein kinase 7 (Homo sapiens) (UniProt Q13164); assay: Gal4-ERK5 driven luciferase induction – cell-based, HTS, primary screen (AID 1508626;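 active = luciferase signal above three times the same-plate solvent-only control wells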;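 also: luciferase driven by Gal4-ERK5 fusion binding five Gal4 sites before minimal TATA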); settings: HeLa Gal4-ERK5 transactivation, 18 h, at 5 µM, stronger effect = higher value
# Mitogen-activated protein kinase 7 (Homo sapiens), sequence (Q13164 whole entry, looked up, the tested form may be a part): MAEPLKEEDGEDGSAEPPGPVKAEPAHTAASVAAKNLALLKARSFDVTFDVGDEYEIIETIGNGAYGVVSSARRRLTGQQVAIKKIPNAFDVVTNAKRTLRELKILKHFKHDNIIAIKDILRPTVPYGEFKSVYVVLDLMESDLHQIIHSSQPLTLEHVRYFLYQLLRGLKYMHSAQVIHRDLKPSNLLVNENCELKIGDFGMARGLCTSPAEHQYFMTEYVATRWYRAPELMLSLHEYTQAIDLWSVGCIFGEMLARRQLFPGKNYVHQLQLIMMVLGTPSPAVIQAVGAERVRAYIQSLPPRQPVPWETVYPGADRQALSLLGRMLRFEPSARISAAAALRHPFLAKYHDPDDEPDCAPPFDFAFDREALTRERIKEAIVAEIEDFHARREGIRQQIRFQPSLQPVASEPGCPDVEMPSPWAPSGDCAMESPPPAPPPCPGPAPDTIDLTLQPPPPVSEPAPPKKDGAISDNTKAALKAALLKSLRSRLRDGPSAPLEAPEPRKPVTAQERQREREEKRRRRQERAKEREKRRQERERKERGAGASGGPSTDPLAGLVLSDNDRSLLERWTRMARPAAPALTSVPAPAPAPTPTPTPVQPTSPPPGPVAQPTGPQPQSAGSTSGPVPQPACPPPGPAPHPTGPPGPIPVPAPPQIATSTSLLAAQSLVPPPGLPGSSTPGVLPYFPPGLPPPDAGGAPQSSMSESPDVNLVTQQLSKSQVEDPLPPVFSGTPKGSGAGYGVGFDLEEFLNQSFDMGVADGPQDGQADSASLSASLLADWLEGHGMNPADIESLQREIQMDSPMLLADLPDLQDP
# [6] = blockers of polyQ-driven CASP3 activation – cell-based (AID 1583); settings: polyglutamine-induced caspase-3 activation, cell assay; stronger effect = higher value;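 tested at 10 µM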
# [7] = yeast 75Q aggregation reduction – 75Q-TubU reporter (AID 1593); settings: Yeast 75Q polyglutamine aggregation reporter
# [8] = restoration of touch response, mutant HTT neurons – whole organism, C. elegans mechanosensory neurons, N-terminal huntingtin (AID 1599); settings: C. elegans polyQ-huntingtin mechanosensory neurons, stronger effect = higher value
# [9] = blockers of cytochrome c efflux from mitochondria – biochemical, purified mitochondria (AID 1603); settings: stronger effect = lower value;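 also: mouse liver mitochondria challenged with calcium chloride; signal normalized to the plate average as 100%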
# [10] = polyglutamine aggregate formation blockers (AID 1604); settings: polyglutamine-induced protein aggregation inhibition assay; stronger effect = higher value; tested at 2.5 µM
# [11] = glutamate transport activators, MN-1 cells, MN-1 cell line (AID 1612); settings: MN-1 motor neuron cells, stronger effect = higher value;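 also: tested at 1 µM final; 0% = mean of DMSO vehicle wells on each plate; positive means more glutamate uptake than control and negative means less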
# [12] = 75Q-TubH aggregate inhibition, S. cerevisiae, yeast (AID 1616); settings: S. cerevisiae 75Q-TubH polyglutamine aggregation suppression; stronger effect = higher value
# [13] = compounds altering viability of human ES cells (AID 493140; call rule not given here;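 also: cells exposed to compounds for four days before counting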); settings: human embryonic stem cell survival screen; stronger effect = higher value
# [14] = P. berghei load reduction in hepatocytes – cell-based, HepG2, luciferase luminescence, HepG2 viability, primary screen (AID 624349; in the data active = parasite load remaining mostly below about 12%, no sharp cut-off; inactive = mostly above about 10%;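 also: 100% = mean of DMSO negative control wells on the same plate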); settings: P. berghei liver stage in HepG2, luciferase luminescence, concentration not given here; parasite load remaining: stronger effect = lower value; viability: measured here: HepG2 viability without parasites
# [15] = molecular target: NAD(+) hydrolase SARM1 (Homo sapiens) (UniProt Q6SZW1); assay: blocking NAD cleavage by SARM1 SAM-TIR – cell lysate, NAD-Glo luminescence (AID 1508614;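 active = compound whose remaining NAD level is above about 45 nM, limit read from the data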;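 also: higher remaining NAD means stronger inhibition of SARM1 NADase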); settings: SAM-TIR HEK293T lysate NADase, at 1 µM, stronger effect = higher value
# NAD(+) hydrolase SARM1 (Homo sapiens), sequence (Q6SZW1 whole entry, looked up): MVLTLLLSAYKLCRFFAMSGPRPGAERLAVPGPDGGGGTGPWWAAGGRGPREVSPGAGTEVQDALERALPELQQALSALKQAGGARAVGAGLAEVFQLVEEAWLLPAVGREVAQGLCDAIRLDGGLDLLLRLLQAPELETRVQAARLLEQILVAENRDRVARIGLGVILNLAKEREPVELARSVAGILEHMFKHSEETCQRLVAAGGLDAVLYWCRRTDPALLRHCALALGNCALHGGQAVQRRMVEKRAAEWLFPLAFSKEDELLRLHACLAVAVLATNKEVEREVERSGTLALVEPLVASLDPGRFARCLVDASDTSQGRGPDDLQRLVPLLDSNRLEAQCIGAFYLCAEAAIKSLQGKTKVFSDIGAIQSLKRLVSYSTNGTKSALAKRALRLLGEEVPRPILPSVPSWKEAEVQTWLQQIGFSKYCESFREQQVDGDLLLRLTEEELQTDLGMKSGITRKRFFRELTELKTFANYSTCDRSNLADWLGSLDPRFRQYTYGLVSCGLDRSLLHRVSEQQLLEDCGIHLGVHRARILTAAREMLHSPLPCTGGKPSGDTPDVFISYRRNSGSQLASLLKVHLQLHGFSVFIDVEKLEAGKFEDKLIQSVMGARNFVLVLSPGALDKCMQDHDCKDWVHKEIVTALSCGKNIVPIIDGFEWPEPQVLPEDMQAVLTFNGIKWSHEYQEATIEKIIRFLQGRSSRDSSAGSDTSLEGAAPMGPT
# [16] = GFP-Q80 aggregate reduction, neuronal-like cells, cell-based, NGF-treated PC12, GFPQ80 (AID 1614); settings: PC12 NGF-treated GFP-polyQ80 inclusion reduction;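 also: lower means fewer inclusions and 0 means no inclusions at all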
# [17] = compounds altering circadian rhythm period length – cell-based, LOPAC library, luminescence reporter (AID 2774; call rule not given here;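 also: values are relative to mean of DMSO wells on each plate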); settings: circadian reporter cells, at 7 µM, actives lie on both sides
# [18] = blockers of cellular phospholipid synthesis – cell-based, LOPAC library, screen 4, primary screen (AID 1347384; call rule not given here); settings: animal cells, phospholipid biosynthesis inhibition screen; at 10 µM
# [19] = galactose survival enhancers in mitochondrial complex I cybrids – cell-based, galactose medium, ATP luminescence, primary screen (AID 1645843;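 active = z-score of at least 1.8 in each of two replicates, scored against plate mean and spread of sample wells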;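 also: positive z means more ATP and so rescue of galactose-driven cybrid death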); settings: complex I mutant cybrid cells, 72 h, stronger effect = higher value
# [20] = measured here: epithelial PC-3E GFP cell survival
# [21] = measured here: mesenchymal TEM4-18 mCherry cell survival
# [22] = stronger effect = lower value, cell number ratio, induced over uninduced
# [23] = measured here: relative caspase fold change +Dox/-Dox
# [24] = measured here: total cells with miR-34 induction, stronger effect = lower value
# [25] = measured here: total cells without miR-34 induction
# [26] = MELAS cybrid survival, CellTiter-Glo 48 h, stronger effect = higher value
# [27] = Rieske KO mouse fibroblast survival, CellTiter-Glo 72 h
structure (smiles),measurement,setting,value
OCc1c[nH]c2ccccc12,inhibition,[1],14.9% (inactive)
same,red/green cell ratio (normalised),[2],0.93 (inactive)
same,normalised cell number,[2]; [20],0.91
same,normalised cell number,[2]; [21],0.84
same,fold change,[3]; [22],0.978 (inactive)
same,fold change,[3]; [23],0.867
same,cell count,[3]; [24],8210
same,cell count,[3]; [25],8390
same,z-score,[4]; [26],-0.392 (inactive)
same,z-score,[4]; [27],-0.0559
same,luciferase signal,[5],88 AU (inactive)
CC(CN(C)C)CN1c2ccccc2Sc2ccccc21 (stereo not given),inhibition,[6],-4.15%
same,score,[7],1.25
same,rescue above control,[8],0
same,cytochrome c release ratio,[9],1.2
same,inhibition of aggregation,[10],52.6%
same,glutamate uptake change,[11],-15.4%
same,aggregation suppression score,[12],1.08
same,survival,[13],1.08 (inactive)
same,parasite load remaining,[14],56% (inactive) and 101% (inactive) and 20% (inactive)
same,viability,[14],86.7% and 71.6% and 86.5%
same,inhibition,[1],3.47% (inactive)
same,red/green cell ratio (normalised),[2],0.95 (inactive)
same,normalised cell number,[2]; [20],1.1
same,normalised cell number,[2]; [21],1.05
same,fold change,[3]; [22],0.881 (inactive) and 0.895 (inactive)
same,fold change,[3]; [23],1.1 and 2.21
same,cell count,[3]; [24],7480 and 9410
same,cell count,[3]; [25],8490 and 10500
same,z-score,[4]; [26],0.461 (inactive)
same,z-score,[4]; [27],-0.196
same,remaining NAD,[15],10 nM (inactive)
same,luciferase signal,[5],76 AU (inactive)
Cc1cc(C(C)(C)CC(C)(C)C)ccc1OCCOCC[N+](C)(C)Cc1ccccc1,inhibition,[6],-7.8%
same,score,[7],-0.1
same,rescue above control,[8],0
same,cytochrome c release ratio,[9],6.77
same,inhibition of aggregation,[10],63.9%
same,glutamate uptake change,[11],10.8%
same,aggregation suppression score,[12],-0.0187
same,survival,[13],0.167 (inactive)
same,parasite load remaining,[14],26.8% (inactive) and 101% (inactive) and 11.6% (inactive)
same,viability,[14],87.1% and 82% and 145%
same,inhibition,[1],18.8% (inactive)
same,red/green cell ratio (normalised),[2],1.11 (inactive)
same,normalised cell number,[2]; [20],0.89
same,normalised cell number,[2]; [21],0.98
same,fold change,[3]; [22],0.811 (inactive) and 0.9 (inactive)
same,fold change,[3]; [23],1.18 and 1.77
same,cell count,[3]; [24],1940 and 8590
same,cell count,[3]; [25],2400 and 9540
same,z-score,[4]; [26],-1.41
same,z-score,[4]; [27],2.46
same,remaining NAD,[15],10 nM (inactive)
same,luciferase signal,[5],116 AU (inactive)
NCCSSCCN,inhibition,[6],34.8%
same,score,[7],1.31
same,rescue above control,[8],-5.12
same,cytochrome c release ratio,[9],1.22
same,inhibition of aggregation,[10],47.1%
same,glutamate uptake change,[11],15.5%
same,inclusion score,[16],2
same,aggregation suppression score,[12],1.2
same,period change,[17],-0.055 h (inactive)
same,parasite load remaining,[14],165% (inactive)
same,viability,[14],85.4%
same,inhibition,[1],7.72% (inactive)
same,red/green cell ratio (normalised),[2],0.92 (inactive)
same,normalised cell number,[2]; [20],1.09
same,normalised cell number,[2]; [21],1.01
same,fold change,[3]; [22],1.02 (inactive)
same,fold change,[3]; [23],2.84
same,cell count,[3]; [24],10300
same,cell count,[3]; [25],10100
same,outcome,[18],inactive
same,luciferase signal,[5],76 AU (inactive)
same,z-score,[19],-0.04 (inactive)
NC(=O)CC[C@H](N)C(=O)O,period change,[17],-0.065 h (inactive)
same,inhibition,[1],-0.19% (inactive)
same,red/green cell ratio (normalised),[2],0.89 (inactive) and 1.18 (inactive)
same,normalised cell number,[2]; [20],1.22 and 0.97
same,normalised cell number,[2]; [21],1.08 and 1.13
same,fold change,[3]; [22],0.981 (inactive) and 0.937 (inactive)
same,fold change,[3]; [23],0.852 and 0.867
same,cell count,[3]; [24],10400 and 8420
same,cell count,[3]; [25],10600 and 8990
same,outcome,[18],inactive
same,remaining NAD,[15],10 nM (inactive)
same,luciferase signal,[5],40 AU (inactive)
same,z-score,[19],0.01 (inactive)
CN[C@H](CC(=O)O)C(=O)O,inhibition,[6],0.95%
same,score,[7],1.4
same,rescue above control,[8],-9
same,cytochrome c release ratio,[9],0.78
same,inhibition of aggregation,[10],80.3%
same,glutamate uptake change,[11],-1.67%
same,inclusion score,[16],2
same,aggregation suppression score,[12],1.66
same,period change,[17],-0.09 h (inactive)
same,parasite load remaining,[14],161% (inactive)
same,viability,[14],83.1%
same,inhibition,[1],6.3% (inactive)
same,red/green cell ratio (normalised),[2],1.02 (inactive)
same,normalised cell number,[2]; [20],1.12
same,normalised cell number,[2]; [21],1.15
same,fold change,[3]; [22],1.06 (inactive)
same,fold change,[3]; [23],0.738
same,cell count,[3]; [24],10900
same,cell count,[3]; [25],10300
same,outcome,[18],inactive
same,luciferase signal,[5],56 AU (inactive)
same,z-score,[19],0.495 (inactive)
NC(N)=NCCCCN=C(N)N,inhibition,[6],0.26%
same,score,[7],1.07
same,rescue above control,[8],-1.01
same,cytochrome c release ratio,[9],1.43
same,inhibition of aggregation,[10],83.3%
same,glutamate uptake change,[11],11.5%
same,inclusion score,[16],2
same,aggregation suppression score,[12],1.37
same,period change,[17],0.195 h (inactive)
same,survival,[13],5.58 (inactive)
same,parasite load remaining,[14],111% (inactive)
same,viability,[14],108%
same,inhibition,[1],-2.55% (inactive)
same,red/green cell ratio (normalised),[2],0.92 (inactive)
same,normalised cell number,[2]; [20],1.06
same,normalised cell number,[2]; [21],0.97
same,fold change,[3]; [22],0.968 (inactive) and 0.866 (inactive)
same,fold change,[3]; [23],0.983 and 0.933
same,cell count,[3]; [24],9930 and 7710
same,cell count,[3]; [25],10300 and 8910
same,outcome,[18],inactive
same,luciferase signal,[5],52 AU (inactive)
same,z-score,[19],0.645 (inactive)
COc1ccc(-c2cc(=O)c3c(OC)c(OC)c(OC)c(OC)c3o2)cc1,inhibition,[1],-8.06% (inactive)
same,red/green cell ratio (normalised),[2],1.11 (inactive)
same,normalised cell number,[2]; [20],1.14
same,normalised cell number,[2]; [21],1.26
same,fold change,[3]; [22],0.921 (inactive)
same,fold change,[3]; [23],0.924
same,cell count,[3]; [24],6760
same,cell count,[3]; [25],7340
same,z-score,[4]; [26],-0.525 (inactive)
same,z-score,[4]; [27],0.0182
same,luciferase signal,[5],100 AU (inactive)
Nc1nc(/C(=C/CC(=O)O)C(=O)N[C@@H]2C(=O)N3C(C(=O)O)=CCS[C@H]23)cs1,parasite load remaining,[14],145% (inactive) and 53% (inactive)
same,viability,[14],95.5% and 96.5%
same,inhibition,[1],-3.19% (inactive)
same,red/green cell ratio (normalised),[2],1.05 (inactive)
same,normalised cell number,[2]; [20],0.96
same,normalised cell number,[2]; [21],1
same,fold change,[3]; [22],0.926 (inactive)
same,fold change,[3]; [23],1.29
same,cell count,[3]; [24],12000
same,cell count,[3]; [25],13000
same,z-score,[4]; [26],-0.448 (inactive)
same,z-score,[4]; [27],-1.4
same,remaining NAD,[15],10 nM (inactive)
same,luciferase signal,[5],40 AU (inactive)
CN1CCc2cccc3c2C1Cc1ccc(O)c(O)c1-3 (stereo not given),inhibition,[6],1.43%
same,score,[7],0.79
same,rescue above control,[8],3.21
same,cytochrome c release ratio,[9],0.9
same,inhibition of aggregation,[10],85.7%
same,glutamate uptake change,[11],14%
same,inclusion score,[16],2
same,aggregation suppression score,[12],1.03
same,period change,[17],0.35 h (inactive)
same,parasite load remaining,[14],9.7% (inactive) and 18.2% (inactive)
same,viability,[14],65% and 86.9%
same,inhibition,[1],-2.58% (inactive)
same,red/green cell ratio (normalised),[2],1.13 (inactive)
same,normalised cell number,[2]; [20],1.2
same,normalised cell number,[2]; [21],1.36
same,fold change,[3]; [22],0.965 (inactive) and 0.839 (inactive)
same,fold change,[3]; [23],2.09 and 1.99
same,cell count,[3]; [24],7940 and 8770
same,cell count,[3]; [25],8230 and 10400
same,outcome,[18],inactive
same,z-score,[19],-1.52 (inactive)
Cc1cc(/C=C/c2ccc3cc(N(C)C)ccc3[n+]2C)c(C)n1-c1ccccc1,inhibition,[6],21.2%
same,score,[7],-2.18
same,rescue above control,[8],0
same,cytochrome c release ratio,[9],0.75
same,inhibition of aggregation,[10],-12.8%
same,glutamate uptake change,[11],-15.7%
same,aggregation suppression score,[12],-0.227
same,parasite load remaining,[14],0.35% (inactive) and 0.64% (inactive)
same,viability,[14],46.6% and 62.4%
same,inhibition,[1],5.46% (inactive)
same,red/green cell ratio (normalised),[2],2.7 (active)
same,normalised cell number,[2]; [20],0.4
same,normalised cell number,[2]; [21],1.08
same,fold change,[3]; [22],1.07 (inactive)
same,fold change,[3]; [23],0.697
same,cell count,[3]; [24],1790
same,cell count,[3]; [25],1670
same,remaining NAD,[15],10 nM (inactive)
same,luciferase signal,[5],28 AU (inactive)
